Source: PubChem BioAssay (NCI)
The panel holds about 83,000 compounds, 20% with a hit somewhere; the sample as a whole holds those more often.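 In brief: 96-well plates, 48 h treatment, single concentration, percent growth endpoint.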 A number with no mark means an inactive call. Calls of active or inactive are those of the source. Rule for the calls: active = growth percent below 10; inactive = the rest.

How the values were obtained:
Assay in all cases: NCI-60 one-dose screen, 48 h (100 = growth as untreated, 0 = no growth, -100 = all killed)
Settings in all cases: 10 µM unless noted
HCT-15 colon = system: HCT-15 colon
HT29 colon = system: HT29 colon
SNB-75 CNS = system: SNB-75 CNS
SNB-19 CNS = system: SNB-19 CNS
U251 CNS = system: U251 CNS
PC-3 prostate = system: PC-3 prostate
SK-MEL-5 melanoma = system: SK-MEL-5 melanoma
UACC-62 melanoma = system: UACC-62 melanoma
LOX IMVI melanoma = system: LOX IMVI melanoma
SK-MEL-28 melanoma = system: SK-MEL-28 melanoma

| SMILES | growth (HCT-15 colon) | growth (HT29 colon) | growth (SNB-75 CNS) | growth (SNB-19 CNS) | growth (U251 CNS) | growth (PC-3 prostate) | growth (SK-MEL-5 melanoma) | growth (UACC-62 melanoma) | growth (LOX IMVI melanoma) | growth (SK-MEL-28 melanoma) |
| --- | --- | --- | --- | --- | --- | --- | --- | --- | --- | --- |
| CCN(CCO)CC(=O)c1cc(Cl)cc(Cl)c1Cl | 101% | 81.8% | 95.3% | 105% | 101% | 84% | 105% | 98.3% | 99.6% | 111% |
| CCN(CC)CCCNC(=O)c1ccc(N)cc1O | 96.1% | 103% | 113% | 106% | 99% | 94.2% | 95.4% | 97.9% | 90.6% | 100% |
| O=C(Oc1ccc([N+](=O)[O-])cc1)c1ccc(CBr)cc1 | 76.9% | 92.3% | 89.2% | 91.5% | 82.4% | 87% | 95.2% | 82.2% | 67.2% | 104% |
| COc1cc2c(cc1OC)-c1ccc3cc4c(cc3c1N(CCCn1ccnc1)C2)OCO4 | 95.7% | 27.6% | 13.2% | 17.2% | -6.84% (active) | 37.6% | 8.78% (active) | -20.4% (active) | 1.62% (active) | 59.2% |
| Cc1nc(Nc2ccc(NC(=S)Nc3ccccc3)cc2)nc2nc(SCc3ccccc3)[nH]c(=O)c12 | 108% | 120% | 104% | 102% | 100% | 100% | 99.7% | 81.7% | 101% | 115% |
| COc1ccc(-c2cc(-c3cc(OC)ccc3OC)[nH]c(=O)c2C#N)cc1 | 62.8% | 38.1% | 56.4% | 68.1% | 39.5% | 72.6% | 40.1% | 47.7% | 44.6% | 74.8% |
| COc1cccc(-c2cnco2)c1OCc1c(C)c(COc2c(OC)cccc2-c2cnco2)c(C)c(COc2c(OC)cccc2-c2cnco2)c1C | 89.6% | 32.7% | 13% | 67.4% | 40% | 71.3% | 45.3% | 42.2% | 45.6% | 55.7% |
| O=S(=O)(NCCNc1cc(-c2c(-c3cccc(O)c3)nc3sccn23)ccn1)c1ccc(Br)cc1 | 44.8% | 51% | 26.3% | 66.1% | 64.6% | 49.8% | 25.2% | 56.8% | 61.6% | 84.9% |
| N=C(N)c1ccc(-c2ccc(-c3ccc(Cl)cn3)s2)cc1 | -46% (active) | 0.247% (active) | 62% | 65.7% | -24.7% (active) | 56.3% | 70.5% | 89.7% | -82.1% (active) | 76.4% |
| COc1ccc(-c2c(N)n[nH]c2-c2ccccc2O)cc1OC | 115% | 112% | 92.2% | 89.1% | 99.6% | 82.7% | 87.8% | 99% | 96.6% | 103% |
| NS(=O)(=O)c1cnccc1-n1ccc(=O)c(S(N)(=O)=O)c1 | 90.8% | 105% | 73.8% | 88.1% | 96.6% | 86.5% | 103% | 96.9% | 97.1% | 92.5% |
| O=[N+]([O-])c1ccc(-c2cc3c(Nc4ccc(OCc5cccc(Cl)c5)c(Cl)c4)ncnc3s2)cc1 | 55.3% | 47.3% | 69.8% | 67.6% | 52.8% | 48% | 97.6% | 78.3% | 66.4% | 86.8% |
| C=CC(=O)N[C@@H](Cc1ccc(-c2cc(Cl)cc(Cl)c2)cc1)[C@@H](O)[C@H](O)C(=O)O | 104% | 87.9% | 104% | 98.1% | 92.1% | 89.4% | 99.3% | 89.3% | 98.4% | 107% |
| O=C1Nc2ccccc2SC1c1ccccc1Cl (stereo not given) | 110% | 46% | 34.5% | 111% | 112% | 92.8% | 106% | 101% | 107% | 104% |
| COC(=O)CCCNC(=O)C(=O)c1c(O)c(O)c(C(C)C)c2cc(C)c(-c3c(C)cc4c(C(C)C)c(O)c(O)c(C(=O)C(=O)NCCCC(=O)OC)c4c3O)c(O)c12 | 1.55% (active) | -22.9% (active) | 49.6% | 22.5% | -62.4% (active) | 21.4% | -68.8% (active) | -35.6% (active) | -85.6% (active) | 23.5% |
| CCOC(=O)c1c(C)[nH]c(C(=O)CCC(=O)OC)c1C | 92.4% | 86.7% | 106% | 106% | 99.9% | 81.2% | 106% | 101% | 103% | 111% |
| COc1cc2cc(Oc3ccc(NC(=O)Nc4cc(C(F)(F)F)cc(C(F)(F)F)c4)cc3)c(C)nc2cc1OCCN1CCCCC1 | -82.4% (active) | -64.8% (active) | -97.7% (active) | -92.2% (active) | -69.3% (active) | -45.2% (active) | -49.9% (active) | -84.9% (active) | -99.1% (active) | -95.5% (active) |
| COc1ccc(C(=O)/C=C/c2cc3c(c(OC)c2)OCC(=O)N3)cc1 | 33.4% | 19.2% | 20.7% | 76.1% | 67.6% | 49.6% | 84.2% | 85.3% | 40.1% | 73.1% |
| O=C(c1ccccc1)c1ccc(Cl)c([N+](=O)[O-])c1 | 90% | 83% | 87.7% | 98.5% | 97.1% | 90.2% | 101% | 93.2% | 37.1% | 96.8% |
| COc1ccc(-c2cncnc2N)cc1OC | 103% | 111% | 88.3% | 108% | 97.7% | 90.6% | 106% | 112% | 98.6% | 106% |
| O=c1[nH]nc(-c2ccc(Cl)cc2)cc1Cc1ccccc1 | 103% | 108% | 88.3% | 101% | 92.5% | 90.9% | 105% | 79.3% | 93.4% | 114% |

| SMILES | growth (HCT-15 colon) | growth (HT29 colon) | growth (SNB-75 CNS) | growth (SNB-19 CNS) | growth (U251 CNS) | growth (PC-3 prostate) | growth (SK-MEL-5 melanoma) | growth (UACC-62 melanoma) | growth (LOX IMVI melanoma) | growth (SK-MEL-28 melanoma) |
| --- | --- | --- | --- | --- | --- | --- | --- | --- | --- | --- |
| CCCCCCCC/C=C/CCCCCCCC1=NCC[N+]1(CCO)CCO | 80.6% | 13% | 63.2% | 73.7% | 36.1% | 31.9% | 77.9% | 69.4% | 52% | 96.3% |
| CCN(CC)CC(O)CNc1c2ccc(Cl)cc2nc2ccc(OC)cc12 (stereo not given) | -6.56% (active) | -4.13% (active) | 58.4% | 57.3% | -28.3% (active) | 16.6% | -92.5% (active) | 64.8% | -64.2% (active) | -96.6% (active) |
| CN1C[C@@H](c2ccc(Cl)cc2)[C@]2(NC(=S)N(c3ccc(F)c(Cl)c3)C2=O)[C@@]12C(=O)NC1C=CC(Cl)=C[C@H]12 (stereo not given in full) | 48.5% | 33.4% | 53.2% | 47.2% | 59.9% | 8.42% (active) | 44.5% | 55.7% | 43.5% | 72.6% |
| CS(=O)(=O)c1ccc(-c2nc3cc(Cl)ccc3n2CC(=O)N/N=C/c2ccc(Cl)cc2)cc1 | 72.6% | 36.2% | 42.1% | 51.3% | 30.5% | 45.5% | 23.1% | 56.2% | 30.7% | 43.6% |
| CC12CC(C#N)CCC1O2 (stereo not given) | 118% | 109% | 100% | 111% | 103% | 101% | 111% | 109% | 108% | 109% |
| Nc1nc(Nc2ccc(Cl)cc2)nn1S(=O)(=O)c1ccc(-c2ccc(F)cc2)cc1 | 77.4% | 80% | 79% | 88.8% | 88.8% | 67.4% | 98.7% | 72.5% | 83.6% | 94.5% |
| NC(=O)c1c(NC(=O)c2ccccn2)sc2c1CCC(=O)C2 | 13.4% | 68% | -1.34% (active) | 42.7% | 13.6% | 10.7% | -19.5% (active) | -3.06% (active) | 21.6% | 39.9% |
| NC(N)=N/N=C/c1ccc(Br)cc1 | 23.4% | 9.57% (active) | 34% | 35.8% | 25.4% | 27.8% | 13.2% | 36.3% | 43% | 58.9% |
| CCn1c(Sc2nnc(NC(=O)CCN3CCCC3)s2)nc2c1c(=O)n(C)c(=O)n2C | 104% | 107% | 97.8% | 104% | 95.3% | 103% | 104% | 101% | 99.9% | 111% |
| CCNCCNc1cc(-c2ccc(F)cc2)c(C#N)c2nc3ccccc3n12 | 23.8% | 16.6% | 48.4% | 79.3% | 17.1% | 42.1% | -62.9% (active) | 12.7% | -77.4% (active) | -91% (active) |
| COc1cc2c(cc1OC)-c1ccc3cc4c(cc3c1N(CCN1CCCC1)C2)OCO4 | 40.6% | -51.2% (active) | -3.1% (active) | -5.63% (active) | -55.7% (active) | 2.3% (active) | 26.4% | 36.1% | -79% (active) | 77.2% |
| N=C(N)c1ccc(-c2ccc(-c3ccc(Cl)c(Cl)c3)o2)nc1 | 17.2% | -39.8% (active) | 97.8% | 6.96% (active) | -57.1% (active) | 64.5% | 92.4% | 103% | -74.7% (active) | 99.6% |
| CCc1nc2ccccc2[nH]1 | 108% | 108% | 91.1% | 98.3% | 106% | 101% | 110% | 98.9% | 107% | 105% |
| Nc1nc(I)c2ncn(C3OC(CO)C(O)C3O)c2n1 (stereo not given) | 104% | 141% | 130% | 102% | 100% | 124% | 102% | 90.4% | 93.5% | 126% |
| CCOc1ccc(-c2nc3ccc(-c4nc5ccc(N6CCN(C)CC6)cc5[nH]4)cc3[nH]2)cc1OCC | 63.7% | 19.4% | 6.64% (active) | 8.93% (active) | 4.64% (active) | 17.2% | 8.43% (active) | -14.3% (active) | -74.5% (active) | -27.2% (active) |
| Nc1ccc2c(S(=O)(=O)O)ccc(S(=O)(=O)O)c2c1 | 105% | 105% | 92% | 93.5% | 99.5% | 91.9% | 93.5% | 90.5% | 98.1% | 116% |
| CCCCCCNCc1cc(C(C)(C)C)cc(CNCCCCCC)c1O | -59.6% (active) | -86% (active) | -62.1% (active) | 9.11% (active) | -88.4% (active) | 6.77% (active) | -98.2% (active) | -85.3% (active) | -88.8% (active) | -88.8% (active) |
| N#C/C(=C\c1ccc2c(c1)OCO2)n1nnc2ccccc21 | 9% (active) | 11.5% | -49.7% (active) | 19.8% | 13% | 12.5% | 20.4% | 20% | -11% (active) | 25.8% |
| COc1cc(/C=C/C(=O)c2cccc(-n3cc(-c4ccc(Cl)cc4)[nH]c3=O)c2)cc(OC)c1OC | 40.3% | -12% (active) | 84.9% | 75.5% | 30.9% | 47.7% | 58.2% | 72.4% | -47.4% (active) | 86.5% |
| N#Cc1c(N)nc2c(nnn2-c2cccc(C(F)(F)F)c2)c1N | 86.3% | 86% | 82.6% | 93.1% | 85.2% | 86.8% | 87.9% | 88.5% | 94.7% | 111% |
